Experimental data: PubChem BioAssay AID425 (Sanford-Burnham Center for Chemical Genomics, 2006)
The campaign covered roughly 110,000 compounds. About 190 (0.17%) were called active. Rule as the data show it: active = inhibition above about 50%; inactive = the rest. This excerpt belongs to a sample that is enriched for actives. Results with a measured potency or affinity are listed apart.

target: Dual specificity protein phosphatase 6 (Rattus norvegicus) (UniProt Q64346); assay: MKP-3 phosphatase inhibitors, primary screen, biochemical, rat enzyme, in vitro (AID 425); settings: recombinant MKP-3 phosphatase activity, fluorescence; at 20 µM; hits give high values;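 also: plate controls were vehicle for no effect and reference inhibitor for full effect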
Sequence (Q64346 whole entry, looked up): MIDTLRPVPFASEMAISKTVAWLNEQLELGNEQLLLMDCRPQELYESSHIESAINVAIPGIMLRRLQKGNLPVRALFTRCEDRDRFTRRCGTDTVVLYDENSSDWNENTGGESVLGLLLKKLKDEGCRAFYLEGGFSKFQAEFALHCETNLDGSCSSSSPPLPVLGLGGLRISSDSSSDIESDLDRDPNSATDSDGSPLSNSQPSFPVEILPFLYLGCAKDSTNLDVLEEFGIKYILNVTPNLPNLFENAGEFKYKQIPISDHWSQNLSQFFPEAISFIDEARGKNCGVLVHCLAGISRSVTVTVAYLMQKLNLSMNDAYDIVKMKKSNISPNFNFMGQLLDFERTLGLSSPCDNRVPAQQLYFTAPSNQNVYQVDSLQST

**Q.** `O=C1NC(=S)N(c2ccccc2)C(=O)/C1=C/c1ccco1` was tested. Which inhibition did it give?
**A.** Its inhibition is 102% (active).

**Q.** `CN1CCN(Cc2nc3ccccc3n2C)CC1` was tested. Which inhibition did it give?
**A.** The inhibition was -3% (inactive).

**Q.** For `O=C1NC(=S)N(c2cccc(Cl)c2)C(=O)/C1=C/c1ccc(Cl)cc1`, which inhibition is on record?
**A.** The inhibition was -0.2% (inactive).

**Q.** Which inhibition does the source give for `C=CCN1C(=O)/C(=C\c2cccn2-c2ccc([N+](=O)[O-])cc2)C(=O)NC1=S` here?
**A.** Its inhibition is 37.5% (inactive).

**Q.** `O=C1N(CN2CCOCC2)c2ccccc2C1(O)c1c[nH]c2ccccc12` (stereo not given) was tested. Which inhibition did it give?
**A.** Its inhibition is 0.3% (inactive).

**Q.** How did the inhibition turn out when `O=C1NC(=S)N(c2ccccc2F)C(=O)C1=Cc1ccco1` was run?
**A.** The inhibition was 99% (active).

**Q.** With `CCOc1ccc(N2C(=O)NC(=O)/C(=C\c3ccc(C)o3)C2=O)cc1` as the compound, how does the inhibition read?
**A.** Its inhibition is 3.6% (inactive).

**Q.** For `CCN1CCN(c2ccc(C(F)(F)F)cn2)CC1`, which inhibition is on record?
**A.** The inhibition was 2.1% (inactive).

**Q.** How did the inhibition turn out when `O=C1NC(=S)N(c2ccc(Cl)cc2)C(=O)/C1=C/c1ccc(-c2ccccc2C(=O)O)o1` was run?
**A.** The inhibition was 6.3% (inactive).

**Q.** How did the inhibition turn out when `O=C1NC(=O)N(c2ccccc2)C(=O)/C1=C/c1ccoc1` was run?
**A.** The inhibition was 4.9% (inactive).

**Q.** How did the inhibition turn out when `O=C(c1ccc(N2N=N2)cc1)c1ccc(N2N=N2)cc1` was run?
**A.** Its inhibition is -3.2% (inactive).

**Q.** How did the inhibition turn out when `CN(C)C(=O)Oc1ccc(OC(=O)c2ccccc2)cc1` was run?
**A.** The inhibition was -6.4% (inactive).

**Q.** With `CCN1C(=O)/C(=C/c2ccoc2)C(=O)NC1=S` as the compound, how does the inhibition read?
**A.** The inhibition was 107% (active).

**Q.** Which inhibition does the source give for `O=C(COc1ccc(Cl)cc1)N1CCN(Cc2ccc([N+](=O)[O-])cc2)CC1` here?
**A.** Its inhibition is -0.9% (inactive).

**Q.** Which inhibition does the source give for `C=CCN1C(=O)/C(=C\c2ccc(C)o2)C(=O)NC1=S` here?
**A.** Its inhibition is 8.6% (inactive).

**Q.** With `O=C1NC(=O)N(Cc2ccccc2)C(=O)/C1=C\C=C\c1ccco1` as the compound, how does the inhibition read?
**A.** The inhibition was 3.4% (inactive).

**Q.** Which inhibition does the source give for `CN(CN1C(=O)C(=O)c2cc([N+](=O)[O-])ccc21)[N+](=O)[O-]` here?
**A.** Its inhibition is 86.6% (active).

**Q.** `CCOC(=O)C1CCN(/C=C2/C(=O)NC(=O)N(Cc3ccco3)C2=O)CC1` was tested. Which inhibition did it give?
**A.** The inhibition was -5.2% (inactive).

**Q.** Which inhibition does the source give for `O=C1NC(=S)N(c2ccc(Br)cc2)C(=O)/C1=C/c1ccc(-c2ccccc2C(=O)O)o1` here?
**A.** The inhibition was 4.4% (inactive).

**Q.** How did the inhibition turn out when `O=[N+]([O-])c1ccc(N2CCNCC2)cc1NCCOc1ccccc1` was run?
**A.** The inhibition was 3.6% (inactive).

**Q.** With `CCC1(C)CC(CCNCc2ccccc2)(c2ccc(C)cc2)CCO1` (stereo not given) as the compound, how does the inhibition read?
**A.** Its inhibition is -4% (inactive).

**Q.** For `Cc1cc(OCc2ccc(F)cc2)c2c3c(c(=O)oc2c1)CCCC3`, which inhibition is on record?
**A.** The inhibition was 2.6% (inactive).

**Q.** How did the inhibition turn out when `CCOc1ccc(N2C(=O)/C(=C/c3ccc(Br)o3)C(=O)NC2=S)cc1` was run?
**A.** The inhibition was 104% (active).

**Q.** With `COc1ccc(CN2C(=O)NC(=O)/C(=C\c3ccoc3)C2=O)cc1` as the compound, how does the inhibition read?
**A.** The inhibition was 5.2% (inactive).

**Q.** With `CCC1(c2ccccc2)C(=O)NC(=O)N(C(=O)c2cccc(F)c2)C1=O` (stereo not given) as the compound, how does the inhibition read?
**A.** The inhibition was -3.3% (inactive).

**Q.** Which inhibition does the source give for `CCOc1ccc(N2C(=O)/C(=C/c3ccc(C)o3)C(=O)NC2=S)cc1` here?
**A.** Its inhibition is 13.5% (inactive).

**Q.** Which inhibition does the source give for `CC(C)c1ccc(N2C(=O)NC(=O)/C(=C/c3ccco3)C2=O)cc1` here?
**A.** The inhibition was 4.9% (inactive).

**Q.** `CN1C(=O)C(=Cc2cccn2-c2cccc([N+](=O)[O-])c2)C(=O)N(C)C1=O` was tested. Which inhibition did it give?
**A.** Its inhibition is 4.9% (inactive).

**Q.** How did the inhibition turn out when `Cc1cccc(N2C(=O)NC(=O)C(=Cc3ccco3)C2=O)c1` was run?
**A.** The inhibition was 2.3% (inactive).

**Q.** Which inhibition does the source give for `CN1CCN(c2ccc(NC(=O)C(C)(C)C)cc2)CC1` here?
**A.** The inhibition was -2.3% (inactive).

**Q.** `O=C1c2ccccc2C2(c3ccc(Cl)cc3)NCCN12` (stereo not given) was tested. Which inhibition did it give?
**A.** Its inhibition is -7.5% (inactive).

**Q.** For `O=C1NC(=S)N(c2cccc(Br)c2)C(=O)/C1=C/C=C/c1ccccc1`, which inhibition is on record?
**A.** The inhibition was 11.1% (inactive).

**Q.** How did the inhibition turn out when `O=C1NC(=S)N(c2cccc(Br)c2)C(=O)/C1=C/c1cccs1` was run?
**A.** The inhibition was 5.7% (inactive).

**Q.** `CN1C(=O)NC(=O)/C(=C/c2ccc(I)o2)C1=O` was tested. Which inhibition did it give?
**A.** The inhibition was -0.4% (inactive).

**Q.** With `CCN1C(=O)/C(=C/c2ccc(OC)c3ccccc23)C(=O)NC1=S` as the compound, how does the inhibition read?
**A.** Its inhibition is 2.2% (inactive).

**Q.** `O=C1NC(=S)N(c2cccc(Br)c2)C(=O)/C1=C/c1ccco1` was tested. Which inhibition did it give?
**A.** Its inhibition is 108% (active).

**Q.** With `O=C(c1cc2c(s1)CCCC2)N1CCC2(CC1)OCCO2` as the compound, how does the inhibition read?
**A.** The inhibition was -11.3% (inactive).

**Q.** Which inhibition does the source give for `Oc1ccc(CC2CC3CCN2CC3)cc1O` (stereo not given) here?
**A.** The inhibition was -5.2% (inactive).

**Q.** How did the inhibition turn out when `O=C1NC(=O)C(=Cc2ccc(OCc3cccc(C(=O)O)c3)cc2)C(=O)N1` was run?
**A.** The inhibition was -1% (inactive).

**Q.** `C=CCN1C(=O)NC(=O)C(=Cc2cccn2C)C1=O` was tested. Which inhibition did it give?
**A.** The inhibition was 2.3% (inactive).

**Q.** Which inhibition does the source give for `CCOc1ccc(N2C(=O)/C(=C/c3ccc(C)cc3)C(=O)NC2=S)cc1` here?
**A.** Its inhibition is 2.5% (inactive).

**Q.** For `CC(C)N1CCN(Cc2cc(Br)ccc2O)CC1`, which inhibition is on record?
**A.** The inhibition was -1.8% (inactive).

**Q.** For `CCOc1ccc2ccccc2c1/C=C1\C(=O)NC(=S)N(c2ccccc2)C1=O`, which inhibition is on record?
**A.** Its inhibition is 0.5% (inactive).

**Q.** Which inhibition does the source give for `O=C1NC(=O)N(c2ccc(Cl)cc2)C(=O)/C1=C/c1ccc(Br)o1` here?
**A.** The inhibition was 41.4% (inactive).

**Q.** With `O=c1c2ccccc2nc(-c2ccccc2F)n1-c1ccc(Cl)cc1` as the compound, how does the inhibition read?
**A.** Its inhibition is 3.1% (inactive).

**Q.** How did the inhibition turn out when `CC1CCC(C(=O)NC(C(=O)N2CCC3(CC2)OCCO3)C(C)C)CC1` (stereo not given) was run?
**A.** The inhibition was -15.8% (inactive).

**Q.** With `CCN1C(=O)/C(=C/c2cccn2C)C(=O)NC1=S` as the compound, how does the inhibition read?
**A.** The inhibition was 108% (active).

**Q.** With `COC(=O)CCCNC(=O)CN1CC(c2ccccc2)CC1=O` (stereo not given) as the compound, how does the inhibition read?
**A.** Its inhibition is -1.1% (inactive).

**Q.** With `Cc1ccc(C=C2C(=O)N(C)C(=O)N(C)C2=O)o1` as the compound, how does the inhibition read?
**A.** The inhibition was -11.1% (inactive).

**Q.** With `CCOc1c(P(=S)(N(C)C)N(C)C)c(C)nn1-c1ccccc1` as the compound, how does the inhibition read?
**A.** The inhibition was -4.3% (inactive).

**Q.** `CN(C)c1ccc(C=C2C(=O)NC(=S)N(c3ccccc3F)C2=O)cc1` was tested. Which inhibition did it give?
**A.** The inhibition was -0.6% (inactive).

**Q.** Which inhibition does the source give for `O=[N+]([O-])c1ccc(N2CCN(Cc3ccccc3)CC2)c(Cl)c1` here?
**A.** The inhibition was -2.4% (inactive).

**Q.** How did the inhibition turn out when `Cc1ccccc1C(=O)Nc1cc(Cl)c([N+](=O)[O-])cc1Cl` was run?
**A.** The inhibition was 1.4% (inactive).

**Q.** For `COc1ccc(N2C(=O)/C(=C/c3ccc(-c4cc(C(=O)O)ccc4Cl)o3)C(=O)NC2=S)cc1`, which inhibition is on record?
**A.** The inhibition was 9.5% (inactive).

**Q.** Which inhibition does the source give for `O=C(Nc1cccc(OC(=O)N2CCOCC2)c1)N1CCOCC1` here?
**A.** Its inhibition is 0.2% (inactive).

**Q.** How did the inhibition turn out when `C=CCN1C(=O)/C(=C\c2cccn2-c2cccc([N+](=O)[O-])c2)C(=O)NC1=S` was run?
**A.** Its inhibition is 94.7% (active).

**Q.** How did the inhibition turn out when `COc1ccc(N2C(=O)/C(=C/c3ccc(I)o3)C(=O)NC2=S)cc1` was run?
**A.** The inhibition was 108% (active).

**Q.** For `Cn1cccc1/C=C1/C(=O)NC(=S)N(c2ccc(Cl)cc2)C1=O`, which inhibition is on record?
**A.** Its inhibition is 77.8% (active).

**Q.** How did the inhibition turn out when `Cc1ccc(C=C2C(=O)NC(=S)N(c3ccccc3F)C2=O)s1` was run?
**A.** The inhibition was 3% (inactive).

**Q.** For `Clc1ccc(CCNCc2ccc3c(c2)OCO3)c(Cl)c1`, which inhibition is on record?
**A.** The inhibition was 1.1% (inactive).

**Q.** With `Cn1cc(/C=C2\C(=O)NC(=O)N(Cc3ccccc3)C2=O)c2ccccc21` as the compound, how does the inhibition read?
**A.** Its inhibition is 2.1% (inactive).

**Q.** Which inhibition does the source give for `Cc1ccc2nc3c(cc2c1)CC1(C(=O)N(C)C(=O)N(C)C1=O)C1CCCCN31` (stereo not given) here?
**A.** The inhibition was -20.3% (inactive).

**Q.** Which inhibition does the source give for `O=C1NC(=O)N(c2cccc(Br)c2)C(=O)/C1=C/c1ccco1` here?
**A.** Its inhibition is 97.8% (active).

**Q.** Which inhibition does the source give for `CCCc1[nH]nc2c1C1(C(=O)N(CC(N)=O)c3ccccc31)C(C(=O)OC)=C(N)O2` (stereo not given) here?
**A.** The inhibition was -2.9% (inactive).

**Q.** For `O=C1NC(=S)N(c2ccc(F)cc2)C(=O)/C1=C/c1ccc(Br)o1`, which inhibition is on record?
**A.** The inhibition was 90.9% (active).

**Q.** Which inhibition does the source give for `CCOc1ccc(N2C(=O)/C(=C/c3cc(Cl)ccc3O)C(=O)NC2=S)cc1` here?
**A.** Its inhibition is 4.8% (inactive).

**Q.** Which inhibition does the source give for `C=CCN1C(=O)/C(=C\C=C\c2ccco2)C(=O)NC1=S` here?
**A.** Its inhibition is 83.7% (active).

**Q.** `CN1C(=O)NC(=O)/C(=C/c2ccc(Br)o2)C1=O` was tested. Which inhibition did it give?
**A.** Its inhibition is 6% (inactive).

**Q.** `CCOc1ccc(N2C(=O)/C(=C/c3ccco3)C(=O)NC2=S)cc1` was tested. Which inhibition did it give?
**A.** The inhibition was 107% (active).

**Q.** With `CN(C)C(=O)Oc1ccc([N+](=O)[O-])cc1` as the compound, how does the inhibition read?
**A.** The inhibition was -1.2% (inactive).
